Among the data in ChEMBL document CHEMBL1961873, “Compounds: GSK PKIS; Assays: Nanosyn kinase panel” (2012) are inhibition values, retold here.

The structures appear in SMILES notation.

Experiment [1] deals with Serine/threonine-protein kinase 26 (Homo sapiens) (UniProt Q9P289). The following applies: at 1 µM.
Experiment [2] deals with Serine/threonine-protein kinase PAK 1 (Homo sapiens) (UniProt Q13153). The following applies: at 0.1 µM.
The target is the same in experiment [3]. The following applies: at 1 µM.
Experiment [4] has as its target Serine/threonine-protein kinase PAK 2 (Homo sapiens) (UniProt Q13177). The following applies: at 0.1 µM.
Experiment [5] shares this target. The following applies: at 1 µM.
For experiment [6], the target named is Serine/threonine-protein kinase PAK 3 (Homo sapiens) (UniProt O75914). The following applies: at 0.1 µM.
Chain of Serine/threonine-protein kinase PAK 3 (Homo sapiens) (O75914 whole entry, looked up): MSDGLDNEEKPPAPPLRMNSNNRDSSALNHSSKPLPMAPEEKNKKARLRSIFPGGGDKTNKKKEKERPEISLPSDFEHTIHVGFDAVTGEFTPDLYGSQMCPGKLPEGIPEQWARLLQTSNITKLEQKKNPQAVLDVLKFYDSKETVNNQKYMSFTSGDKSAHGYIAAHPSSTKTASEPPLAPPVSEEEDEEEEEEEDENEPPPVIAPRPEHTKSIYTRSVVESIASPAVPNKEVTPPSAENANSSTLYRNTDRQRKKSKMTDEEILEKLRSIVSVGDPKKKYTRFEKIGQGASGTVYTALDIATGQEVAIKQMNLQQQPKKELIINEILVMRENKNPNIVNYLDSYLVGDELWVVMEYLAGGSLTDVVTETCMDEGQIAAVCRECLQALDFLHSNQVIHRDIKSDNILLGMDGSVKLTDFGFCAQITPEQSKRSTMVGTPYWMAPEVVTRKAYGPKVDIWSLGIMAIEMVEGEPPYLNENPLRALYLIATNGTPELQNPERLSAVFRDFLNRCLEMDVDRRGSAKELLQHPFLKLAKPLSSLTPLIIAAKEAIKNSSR
For experiment [7] the target is unchanged. The following applies: at 1 µM.
Experiment [8] deals with Serine/threonine-protein kinase PAK 5 (Homo sapiens) (UniProt Q9P286). The following applies: at 0.1 µM.
Chain of Serine/threonine-protein kinase PAK 5 (Homo sapiens) (Q9P286 whole entry, looked up): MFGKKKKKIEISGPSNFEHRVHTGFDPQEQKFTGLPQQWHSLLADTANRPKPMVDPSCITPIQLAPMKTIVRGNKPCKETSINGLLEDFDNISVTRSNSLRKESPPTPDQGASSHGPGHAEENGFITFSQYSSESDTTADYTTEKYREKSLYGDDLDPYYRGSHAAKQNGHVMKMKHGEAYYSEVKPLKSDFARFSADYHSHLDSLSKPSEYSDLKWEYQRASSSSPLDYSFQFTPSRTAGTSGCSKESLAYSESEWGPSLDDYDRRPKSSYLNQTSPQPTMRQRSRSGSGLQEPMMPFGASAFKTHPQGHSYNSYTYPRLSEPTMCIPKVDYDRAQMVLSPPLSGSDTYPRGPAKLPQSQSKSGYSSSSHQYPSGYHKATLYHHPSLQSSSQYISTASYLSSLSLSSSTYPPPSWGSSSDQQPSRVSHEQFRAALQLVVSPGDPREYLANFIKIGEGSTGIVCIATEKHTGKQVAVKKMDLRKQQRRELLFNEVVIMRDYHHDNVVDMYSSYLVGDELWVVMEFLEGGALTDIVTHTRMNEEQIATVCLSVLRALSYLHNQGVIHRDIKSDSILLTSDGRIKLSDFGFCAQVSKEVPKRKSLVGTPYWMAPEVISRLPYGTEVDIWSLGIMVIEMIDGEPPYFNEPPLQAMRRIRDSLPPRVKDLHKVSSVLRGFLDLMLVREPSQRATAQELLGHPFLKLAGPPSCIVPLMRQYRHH
For experiment [9] the target is unchanged. The following applies: at 1 µM.
Experiment [10] deals with Serine/threonine-protein kinase PAK 6 (Homo sapiens) (UniProt Q9NQU5). The following applies: at 0.1 µM.
Chain of Serine/threonine-protein kinase PAK 6 (Homo sapiens) (Q9NQU5 whole entry, looked up): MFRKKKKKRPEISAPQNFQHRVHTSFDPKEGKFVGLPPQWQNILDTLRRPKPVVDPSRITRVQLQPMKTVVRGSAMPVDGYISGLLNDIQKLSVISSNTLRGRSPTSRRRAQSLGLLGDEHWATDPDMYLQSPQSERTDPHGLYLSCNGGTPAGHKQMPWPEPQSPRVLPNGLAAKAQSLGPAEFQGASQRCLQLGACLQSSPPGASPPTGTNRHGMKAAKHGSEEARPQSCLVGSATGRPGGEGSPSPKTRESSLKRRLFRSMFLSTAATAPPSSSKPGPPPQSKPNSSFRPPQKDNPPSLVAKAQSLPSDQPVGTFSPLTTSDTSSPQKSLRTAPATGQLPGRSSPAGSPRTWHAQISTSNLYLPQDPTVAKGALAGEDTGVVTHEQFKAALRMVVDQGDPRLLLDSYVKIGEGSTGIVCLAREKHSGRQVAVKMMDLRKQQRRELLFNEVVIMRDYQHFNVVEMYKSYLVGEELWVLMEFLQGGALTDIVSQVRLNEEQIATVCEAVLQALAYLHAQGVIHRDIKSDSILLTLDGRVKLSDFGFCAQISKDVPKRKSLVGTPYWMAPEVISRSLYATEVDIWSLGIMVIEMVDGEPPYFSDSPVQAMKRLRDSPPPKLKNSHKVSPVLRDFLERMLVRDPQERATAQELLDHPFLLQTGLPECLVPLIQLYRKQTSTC
The target is the same in experiment [11]. The following applies: at 1 µM.
The test system of experiment [12] is Tyrosine-protein kinase ABL1 (Homo sapiens), P00519 [E255K]. The following applies: at 0.1 µM.
For experiment [13] the test system is unchanged. The following applies: at 1 µM.
Experiment [14] relates to Tyrosine-protein kinase ABL1 (Homo sapiens), P00519 [H396P]. The following applies: at 0.1 µM.
The test system is the same in experiment [15]. The following applies: at 1 µM.
In experiment [16] the test system is Tyrosine-protein kinase ABL1 (Homo sapiens), P00519 [M351T]. The following applies: at 0.1 µM.
The test system is the same in experiment [17]. The following applies: at 1 µM.
In experiment [18] the test system is Tyrosine-protein kinase ABL1 (Homo sapiens), P00519 [Q252H]. The following applies: at 0.1 µM.
Experiment [19] has the same test system. The following applies: at 1 µM.
Experiment [20] concerns Tyrosine-protein kinase ABL1 (Homo sapiens), P00519 [T315I]. The following applies: at 0.1 µM.

Chain of Serine/threonine-protein kinase PAK 2 (Homo sapiens) (Q13177 whole entry): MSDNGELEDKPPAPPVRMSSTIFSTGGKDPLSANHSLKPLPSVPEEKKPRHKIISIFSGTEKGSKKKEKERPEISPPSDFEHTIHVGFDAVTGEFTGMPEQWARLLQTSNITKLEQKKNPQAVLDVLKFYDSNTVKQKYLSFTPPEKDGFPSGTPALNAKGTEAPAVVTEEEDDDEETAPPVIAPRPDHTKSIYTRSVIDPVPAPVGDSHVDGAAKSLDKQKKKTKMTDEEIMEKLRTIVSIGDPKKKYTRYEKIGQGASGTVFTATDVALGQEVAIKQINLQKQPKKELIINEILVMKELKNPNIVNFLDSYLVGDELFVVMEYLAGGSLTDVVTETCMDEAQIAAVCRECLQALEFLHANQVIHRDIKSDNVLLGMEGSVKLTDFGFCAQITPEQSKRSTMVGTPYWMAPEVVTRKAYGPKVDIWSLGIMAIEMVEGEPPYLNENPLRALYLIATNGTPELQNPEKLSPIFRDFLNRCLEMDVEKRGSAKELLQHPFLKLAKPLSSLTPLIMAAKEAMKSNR
Chain of Serine/threonine-protein kinase 26 (Homo sapiens) (Q9P289 2-416 limits assumed): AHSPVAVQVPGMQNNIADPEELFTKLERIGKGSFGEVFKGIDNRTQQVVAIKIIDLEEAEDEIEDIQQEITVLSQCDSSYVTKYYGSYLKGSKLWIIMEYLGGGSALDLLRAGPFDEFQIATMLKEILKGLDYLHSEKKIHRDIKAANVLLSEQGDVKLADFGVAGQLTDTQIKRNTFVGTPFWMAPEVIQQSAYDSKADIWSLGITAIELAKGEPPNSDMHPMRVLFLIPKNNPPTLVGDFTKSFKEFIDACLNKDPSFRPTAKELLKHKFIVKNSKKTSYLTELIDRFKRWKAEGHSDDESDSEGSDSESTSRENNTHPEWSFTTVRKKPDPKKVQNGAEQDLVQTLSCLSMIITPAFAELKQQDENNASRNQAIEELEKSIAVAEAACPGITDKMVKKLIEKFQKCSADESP
Chain of Serine/threonine-protein kinase PAK 1 (Homo sapiens) (Q13153 whole entry): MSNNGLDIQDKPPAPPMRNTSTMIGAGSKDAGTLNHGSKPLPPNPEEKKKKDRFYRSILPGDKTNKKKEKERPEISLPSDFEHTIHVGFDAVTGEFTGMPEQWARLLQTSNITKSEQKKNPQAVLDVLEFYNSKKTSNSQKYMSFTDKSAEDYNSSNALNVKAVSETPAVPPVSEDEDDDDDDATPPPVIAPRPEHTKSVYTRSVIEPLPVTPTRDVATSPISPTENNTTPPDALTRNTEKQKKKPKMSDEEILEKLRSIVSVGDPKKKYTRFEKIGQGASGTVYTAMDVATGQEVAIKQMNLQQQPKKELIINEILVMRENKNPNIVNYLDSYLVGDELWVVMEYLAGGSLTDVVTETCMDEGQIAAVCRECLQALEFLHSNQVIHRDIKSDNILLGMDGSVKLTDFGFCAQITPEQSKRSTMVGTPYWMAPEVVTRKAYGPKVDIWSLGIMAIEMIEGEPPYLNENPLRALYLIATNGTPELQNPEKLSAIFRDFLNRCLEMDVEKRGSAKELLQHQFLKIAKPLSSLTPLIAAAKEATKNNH

With `NC(=O)c1sc(-n2cnc3ccc(C(F)(F)F)cc32)cc1OCc1ccccc1Br`, the inhibition (usually the drop in the measured response relative to a control, in per cent) came to 0.41% in experiment [1]; 5.7% in [2]; 7.84% in experiment [3]; 0.77% in [4]; 1.46% in experiment [5]; 3.71% in experiment [6]. Further, the inhibition in [7] is 3.48%; in experiment [8] it was 1.98%; in experiment [9], 3.21%; in [10], -5.11%; in experiment [11], -7.15%; in [12], 3.08%. Further, the inhibition in experiment [13] turned out to be 2.1%; in experiment [14], 3.37%; in experiment [15], 3.08%; in [16], 1.6%; in experiment [17] it was 3.37%; in experiment [18], 3.06%. Further, the inhibition in [19] is 3.55%; in experiment [20] it was 1.98%.
For `COC(=O)Nc1nc2ccc(Oc3ccc(NC(=O)Nc4cccc(Cl)c4)cc3)cc2[nH]1`, the inhibition in [1] was 1.03%; in experiment [2], 5.21%; in experiment [3] it was 1.37%; in experiment [4], -0.81%; in [5], 0.02%; in experiment [6], 1.03%. In addition, the inhibition in [7] was 2.18%; in experiment [8] it was 2.63%; in experiment [9], 3.67%; in [10] it was -3.19%; in experiment [11] it was -1.03%; in [12], 3.36%. Besides, the inhibition in experiment [13] amounted to 8.54%; in [14], 15.3%; in [15] it was 40.9%; in experiment [16], 37.5%; in experiment [17], 56.3%; in experiment [18], 35.7%. Moreover, the inhibition came to 59.7% in experiment [19] and 23.3% in experiment [20].
Turning to `CNC(=O)c1cncc(/C=C/c2ccccc2Cl)c1`, the inhibition in experiment [1] was 1.7%; in experiment [2] it was 0.81%; in experiment [3] it was 1.33%; in [4], 0.07%; in experiment [5], -0.55%; in experiment [6], 0.06%. Moreover, the inhibition was 0.54% in experiment [7]; 6.76% in [8]; 4.3% in experiment [9]; 8.93% in experiment [10]; 3.32% in experiment [11]; -0.16% in experiment [12]. In addition, the inhibition in experiment [13] was 14.2%; in experiment [14] it was 2.14%; in experiment [15] it was 24.1%; in experiment [16] it was 3.34%; in experiment [17] it was 20%; in experiment [18], 1.38%. Further, the inhibition was 17.3% in experiment [19] and 0.79% in experiment [20].
For the compound `NS(=O)(=O)c1ccc(Nc2ncc(-c3ccccc3)o2)cc1`, the inhibition in [1] is -2.5%; in [2], 4.04%; in [3], 7.88%; in [4], 2.52%; in experiment [5] it was 1.78%; in [6], 4.23%. Besides, the inhibition in [7] is 5.19%; in experiment [8], 8.88%; in experiment [9], 9.45%; in experiment [10], -1.35%; in [11], 8.68%; in [12] it was 4.6%. In addition, the inhibition in experiment [13] is 17.8%; in experiment [14], 8.3%; in experiment [15] it was 39.3%; in [16] it was 3.46%; in experiment [17], 40.1%; in experiment [18], 4.58%. In addition, the values for the inhibition in [19] and in experiment [20] were 28.1% and 3.72%, respectively.
Regarding `Nc1ncc(-c2cccc(S(N)(=O)=O)c2)c2scc(-c3ccc(F)c(Cl)c3)c12`, the inhibition in [1] was found to be 2.44%; in experiment [2], 3.95%; in experiment [3], 5.65%; in experiment [4], 3.24%; in experiment [5], 1.78%; in [6] it was 5.21%. The inhibition was 3.51% in [7]; 4.11% in [8]; 3.74% in [9]; -2.3% in [10]; -1.87% in experiment [11]; 35.4% in experiment [12]. The inhibition is 84.7% in [13]; 69.4% in experiment [14]; 93.5% in [15]; 64.2% in [16]; 93.9% in experiment [17]; 55.3% in experiment [18]. Besides, the results for the inhibition in [19] and in experiment [20] were 91.4% and 5.83%, respectively.
Take `Clc1ccc(-c2nn3ncccc3c2-c2ccnc(Nc3ccccc3)n2)cc1`: the inhibition in [1] was 2.44%; in experiment [2] it was 2.29%; in [3], -0.81%; in [4], 1.12%; in [5], -0.15%; in [6] it was 0.58%. The inhibition is 0.87% in [7]; 7.85% in experiment [8]; -0.84% in experiment [9]; 7.89% in [10]; 1.5% in [11]; 2.58% in [12]. For the same compound, the inhibition was 8.98% in experiment [13]; 4.63% in [14]; 20.5% in experiment [15]; 10.4% in experiment [16]; 45.8% in experiment [17]; 5.9% in experiment [18]. For the same compound, the inhibition in experiment [19] is 36.2%; in experiment [20], 6.6%.
In the case of `FC(F)(F)c1cccc(-c2nn3ncccc3c2-c2ccnc(Nc3ccc4c(c3)OCCO4)n2)c1`, the inhibition in experiment [1] was 0.56%; in experiment [2] it was 3.7%; in experiment [3] it was 3.72%; in experiment [4], 1.01%; in experiment [5], 1.43%; in [6], 1.69%. Further, the inhibition in experiment [7] is 2.03%; in experiment [8] it was -5.89%; in experiment [9], -2.25%; in [10], -3.42%; in experiment [11], -1.75%; in experiment [12] it was 3.04%. In addition, the inhibition in experiment [13] turned out to be 9.11%; in [14], 6.97%; in experiment [15] it was 36.6%; in experiment [16] it was 10.1%; in [17], 50%; in [18], 9.57%. Also, the inhibition in experiment [19] came out at 45.2%; in experiment [20] it was 10.1%.
As to `CCOc1ccc2c(-c3ccnc(Nc4cccc(C(F)(F)F)c4)n3)cnn2n1`, the inhibition was 0.13% in experiment [1]; 4.57% in [2]; 3.75% in experiment [3]; -0.07% in [4]; -0.6% in experiment [5]; 3.17% in [6]. The inhibition was 2.39% in experiment [7]; 0.65% in experiment [8]; -0.74% in experiment [9]; -3.86% in experiment [10]; -3.51% in experiment [11]; 2.13% in experiment [12]. For the same compound, the inhibition in experiment [13] turned out to be 4.02%; in [14] it was 2.46%; in [15], 4.74%; in [16] it was 0.25%; in [17], 1.69%; in experiment [18], 2.99%. Besides, the values for the inhibition in experiment [19] and in [20] were 3.05% and -0.14%, respectively.
